Sampled rows, rich in hits. Any-hit rate of the full collection: about 2.4%.
TLR9-MyD88 inh = inhibitors of human TLR9-MyD88 binding; hit rate 0.21% among 340,000; inhibition, % at 4.98 µM; CHO BLA complementation TLR9-MyD88, CCF4 FRET ratio;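 active = inhibition above the mean over all tested compounds plus 3 SD, cut at about 21% in these data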;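 also: 0% = DMSO only wells and 100% = clavulanate BLA inhibitor control wells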
HSF1 inhib = HSF1 inhibition; NIH3T3-HGL HSE-luciferase, MG132-induced, luminescence 8 h; stronger effect = lower value; activity change, negative = inhibition, % at 7.5 µM (by protocol); hit rate 0.77% among 300,000;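 active = more than half of replicate wells show activity change below -50%, luminescence cut by over half; inconclusive = some wells, but at most half, below -50%; inactive = no replicate well below -50%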;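 also: luciferase reports HSF-1 transcriptional activity via heat shock element; 0% = median of DMSO wells and -100% = zero luminescence signal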
NOD2 RIPK2 PPI = inhibitors of human NOD2-RIPK2 interaction | CHO BLA complementation NOD2-RIPK2, CCF4 ratio | inhibition, % at 4.98 µM | hit rate 0.38% among 360,000 | AID 624267; in the data active = inhibition above about 21%;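 also: 0% = vehicle only and 100% = reference blocker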
Target sequence (O43353 whole entry, looked up): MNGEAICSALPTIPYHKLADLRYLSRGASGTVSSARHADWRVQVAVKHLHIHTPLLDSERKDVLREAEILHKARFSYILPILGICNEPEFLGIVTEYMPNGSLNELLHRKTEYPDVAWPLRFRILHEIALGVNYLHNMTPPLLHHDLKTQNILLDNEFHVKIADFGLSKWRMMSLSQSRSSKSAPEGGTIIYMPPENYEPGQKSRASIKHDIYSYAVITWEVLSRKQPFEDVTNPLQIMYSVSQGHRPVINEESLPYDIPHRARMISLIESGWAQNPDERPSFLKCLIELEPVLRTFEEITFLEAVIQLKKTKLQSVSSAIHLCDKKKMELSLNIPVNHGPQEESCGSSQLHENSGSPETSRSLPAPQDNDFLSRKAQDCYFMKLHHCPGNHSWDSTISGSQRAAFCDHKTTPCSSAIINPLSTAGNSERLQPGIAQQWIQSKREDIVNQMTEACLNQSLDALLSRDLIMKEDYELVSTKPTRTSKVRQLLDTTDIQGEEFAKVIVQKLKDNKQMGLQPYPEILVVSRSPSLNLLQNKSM
HSF1 activator = increases HSF-1 driven luciferase reporter signal; hit rate 1.7% among 300,000; activation, % at 9 µM; AID 504408; NIH3T3-HGL HSF-1 luciferase reporter, MG132, 8 h; 100% = twice DMSO control signal;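 active = mean replicate activation of at least 50% with a set share of replicates each reaching 50%; inconclusive = only one of those two conditions met; inactive = mean below 50% and too few replicates reaching it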;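 also: 0% = median of the neutral control wells and 100% = twice that signal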
TLR4-MyD88 BLA = blocks binding of human TLR4 to MyD88 | O00206+Q99836 | HeLa CL3-4 TLR4/MyD88 BLA complementation, FRET ratio | inhibition, % at 8.4 µM | hit rate 0.18% among 200,000; in the data active = inhibition above about 25%;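 also: 0% = vehicle and 100% = reference inhibitor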
TLR4-MyD88 conf = TLR4-MyD88 interaction inhibition confirmed; shares compounds with TLR4-MyD88 BLA; HeLa CL3-4 BLA complementation, CCF4 FRET ratio; inhibition, % at 8.4 µM; hit rate 50% among 350; AID 941;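 active = mean inhibition across three repeat runs above about 25% carried over from the earlier screen, limit read from the data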;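 also: plate controls were DMSO only for no effect and clavulanic acid blocking BLA at full dose for full effect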
BLA inh HeLa = counter-screen for TLR4-MyD88 inhibitors: beta-lactamase reporter inhibitors; hit rate 63% among 350; AID 1237; HeLa BLA reporter, CCF4 FRET ratio; inhibition, % at 8.4 µM; shares compounds with TLR4-MyD88 BLA;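 active = mean inhibition over three repeats above about 26% taken from the earlier screen, limit read from the data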;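 also: HeLa cells stably expressing beta-lactamase reporter as counterscreen for TLR4-MyD88 inhibitors; 0% = DMSO and 100% = clavulanic acid full inhibition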
TLR9-MyD88 conf = TLR9-MyD88 interaction inhibition, confirmation. AID 540250. shares compounds with TLR9-MyD88 inh. hit rate 51% among 680. inhibition, % at 4.98 µM. CHO TLR9/MyD88 BLA complementation, CCF4 FRET ratio;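 active = mean inhibition across three repeats above about 21% taken from the earlier screen, limit read from the data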;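 also: blue over green emission ratio reports constitutive TLR9 MyD88 association via BLA complementation; 0% = DMSO vehicle wells and 100% = clavulanate BLA inhibitor wells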
BLA counter-1 = counter-screen for TLR9-MyD88 inhibitors: non-selective beta-lactamase inhibitors. shares compounds with TLR9-MyD88 inh. CHO-BLA cells, CCF4 FRET ratio, BLA reporter. inhibition, % at 4.98 µM. hit rate 7% among 680;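 active = mean inhibition above a 50% cutoff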;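 also: counterscreen of TLR9-MyD88 hits on CMV-driven BLA in CHO-K1 cells; 0% = DMSO alone and 100% = clavulanate blocking BLA; higher means less blue over green ratio so more BLA blockade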
TLR9 CHO cytotox = CHO cell toxicity counter-screen for TLR9-MyD88 inhibitors; shares compounds with TLR9-MyD88 inh; TLR9-MyD88 CHO cells cytotoxicity, luminescence; inhibition, % at 4.98 µM; hit rate 39% among 680; AID 588336; in the data active = inhibition above about 11%
NOD2 RIPK2 conf = NOD2-RIPK2 interaction inhibition confirmed | inhibition, % at 4.98 µM | CHO cells, NOD2-RIPK2 BLA complementation, CCF4 FRET | hit rate 70% among 1,200 | AID 624370 | shares compounds with NOD2 RIPK2 PPI;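 active = mean inhibition across replicates above a set limit taken from the earlier primary screen, cut at about 21% in these data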;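 also: 0% = DMSO-only wells and the high end = clavulanate BLA-blocked wells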
BLA counter-2 = hits BLA reporter in NOD2-RIPK2 inhibitor counterscreen | AID 624371 | shares compounds with NOD2 RIPK2 PPI | CHO BLA reporter, CCF4 FRET ratio | inhibition, % at 4.98 µM | hit rate 57% among 1,200;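 active = mean inhibition above the low-control mean inhibition plus three low-control SD, cut at about 11% in these data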;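 also: 0% = DMSO only wells and 100% = clavulanate high control wells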
* = called active by the depositor; ? = inconclusive; · = no result shown.

SMILES	TLR9-MyD88 inh	HSF1 inhib	NOD2 RIPK2 PPI	HSF1 activator	TLR4-MyD88 BLA	TLR4-MyD88 conf	BLA inh HeLa	TLR9-MyD88 conf	BLA counter-1	TLR9 CHO cytotox	NOD2 RIPK2 conf	BLA counter-2
CN(C)c1ccc(/C=C/c2nc3ccccc3s2)cc1	30*	-80*	22*	-82	45*	44*	68*	46*	59*	26*	57*	70*
Cc1cc(NC(=O)CSc2nc(-c3cccs3)cc(C(F)(F)F)n2)no1	8	0	-13	-7	6	·	·	·	·	·	·	·
C/C(=N\Nc1ccc([N+](=O)[O-])cc1)c1cc2ccccc2o1	58*	12	57*	23	60*	54*	87*	44*	46	2	67*	72*
Nc1ccc2c3c(cccc13)C(=O)N(c1ccccc1)C2=O	28*	-1	31*	3	25*	18	39*	13	16	4	36*	42*
COc1ccc(C(NC(=O)C2CCN(CCc3ccccc3)CC2)c2ccccn2)cc1 (centres undefined)	·	·	0	·	·	·	·	·	·	·	·	·
O=C(/C=C/c1cn(CC(O)CN2CCCCCC2)c2ccccc12)c1cccs1 (centres undefined)	47*	28	47*	?	31*	37*	60*	28*	27	2	56*	52*
Cc1nn(Cc2noc(C(=O)NCc3ccc4c(c3)OCO4)n2)c(C)c1Br	-12	-6	1	25	·	·	·	·	·	·	·	·
CN(C)c1ccc(/C=C/C(=O)c2cccc(Br)c2)cc1	33*	-10	60*	-9	63*	66*	90*	27*	34	-2	64*	68*
O=C(N/N=C/c1ccc([N+](=O)[O-])cc1)c1cc2ccccc2o1	-1	-4	-3	18	·	·	·	·	·	·	·	·
COc1ccc(-c2cc(N)n(S(=O)(=O)c3c(F)c(F)c(F)c(F)c3F)n2)cc1OC	18	-5	59*	-15	27*	17	-11	·	·	·	86*	18*
CCOC(=O)C1=C(C)Nc2ccccc2N=C1NC(=O)c1oc2ccccc2c1COC	6	·	1	·	·	·	·	·	·	·	·	·
O=c1oc2cc(O)ccc2cc1-c1nc2c(s1)CCc1ccccc1-2	47*	·	44*	·	52*	69*	99*	67*	79*	2	72*	85*
N#Cc1c(NC(=S)NC(=O)c2ccccc2)sc2c1CCC2	0	12	-3	38	-12	·	·	·	·	·	·	·
Cc1ccccc1S(=O)(=O)NC(=O)C1(C)CCN1C(=O)C(C)(C)c1ccccc1 (centres undefined)	·	·	-10	·	·	·	·	·	·	·	·	·
CCOC(=O)C1=C(COC(=O)COc2ccccc2C(C)C)NC(=O)NC1C (centres undefined)	11	·	3	·	·	·	·	·	·	·	·	·
CC1CCC(NC(=O)c2ccc(NC(=O)CC3SC(N4CCCC4)=NC3=O)cc2)CC1 (centres undefined)	-5	3	0	2	·	·	·	·	·	·	·	·
Cc1ccnc(N2C(=O)c3cccc4c([N+](=O)[O-])ccc(c34)C2=O)c1	79*	-9	88*	-22	92*	90*	113*	58*	82*	93*	92*	83*
Cn1c(=O)c(NCCc2ccccc2)c2c3c(cccc31)C(=O)c1ccccc1-2	37*	7	38*	45	39*	39*	64*	37*	38	-2	63*	71*
O=C(CCl)Nc1cccc(Oc2cnccn2)c1	-17	-3	-1	8	·	·	·	·	·	·	·	·
O=C(CN1CCC(C(=O)c2ccc3c(c2)OCCO3)CC1)Nc1ccccc1C(F)(F)F	-7	2	-4	35	·	·	·	·	·	·	·	·
O=c1[nH]c2ccccc2nc1/C=C/c1ccc(O)cc1	36*	36	38*	39	36*	30*	53*	19	21	6	42*	53*
O=C(COc1ccccc1)OCC(=O)c1ccc(S(=O)(=O)N2CCCCC2)cc1	-2	·	-13	·	·	·	·	·	·	·	·	·
O=C(O)c1cccc(N2C(=O)C=CC2=O)c1	-2	·	-11	·	·	·	·	·	·	·	·	·
COc1ccc2[nH]c(=O)c(CN(Cc3cccnc3)Cc3nnnn3CC3CCCO3)cc2c1 (centres undefined)	-4	-4	4	-13	·	·	·	·	·	·	·	·
CCOc1ccc(S(=O)(=O)N(CC(=O)N/N=C/c2ccc(-c3ccc([N+](=O)[O-])cc3)o2)c2ccccc2)cc1	55*	4	35*	8	65*	50*	87*	57*	59*	22*	68*	76*
SMILES	TLR9-MyD88 inh	HSF1 inhib	NOD2 RIPK2 PPI	HSF1 activator	TLR4-MyD88 BLA	TLR4-MyD88 conf	BLA inh HeLa	TLR9-MyD88 conf	BLA counter-1	TLR9 CHO cytotox	NOD2 RIPK2 conf	BLA counter-2
CCOC(=O)C1(C)CCCCN1C(=O)c1cccnc1 (centres undefined)	·	·	1	·	·	·	·	·	·	·	·	·
Cc1cccc(C)c1-n1c(C)cc(/C=N\Nc2ccc([N+](=O)[O-])cn2)c1C	44*	17	30*	14	29*	35*	64*	31*	27	0	61*	62*
O=C(/C=C/c1cccc(Cl)c1Cl)OCC(=O)N1CCOCC1	6	·	-2	·	·	·	·	·	·	·	·	·
CCOC(=O)CS(=O)(=O)c1nc(-c2ccccc2)cc(C(F)(F)F)n1	30*	124	85*	137*	25*	17	-18	30*	7	100*	85*	27*
O=c1oc2ccccc2cc1-c1nc2c(s1)CCc1ccccc1-2	49*	3	40*	-4	31*	47*	81*	51*	58*	-2	69*	79*
CCCCNc1c2c3c(cccc3n(C)c1=O)C(=O)c1ccccc1-2	36*	29	47*	?	41*	26*	47*	26*	26	6	52*	58*
COc1cc(Cl)c(C)cc1NC(=O)c1ccccc1NC(=O)CN1CCN(C(C)=O)CC1	-7	·	5	·	·	·	·	·	·	·	·	·

Bioassay records: PubChem BioAssay, several laboratories
